# Reference: PubChem BioAssay AID485344 (National Center for Advancing Translational Sciences (NCATS), 2010)
# The campaign covered roughly 340,000 compounds. About 6,900 (2%) were called active. Rule as the data show it: active = inhibition above about 30%; inactive = below that, where a call was filed. This excerpt belongs to a sample that is enriched for actives.
# Target: D(2) dopamine receptor (Homo sapiens) (UniProt P14416)
# Assay: HTS Assay for Allosteric Antagonists of the Human D2 Dopamine Receptor: Primary Screen for Antagonists; also: 0% is about no effect
# Conditions: HEK293 TREx D2 cells, calcium flux, dopamine EC80; at 10 µM; hits give high values
# Summary of the method: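 In this primary screen, negative modulation is detected by tracking calcium flux after an EC80 dopamine challenge in inducible HEK293 T-REx D2 cells preexposed to test compound for 180 s.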
# Chain of D(2) dopamine receptor (Homo sapiens) (P14416 whole entry, looked up): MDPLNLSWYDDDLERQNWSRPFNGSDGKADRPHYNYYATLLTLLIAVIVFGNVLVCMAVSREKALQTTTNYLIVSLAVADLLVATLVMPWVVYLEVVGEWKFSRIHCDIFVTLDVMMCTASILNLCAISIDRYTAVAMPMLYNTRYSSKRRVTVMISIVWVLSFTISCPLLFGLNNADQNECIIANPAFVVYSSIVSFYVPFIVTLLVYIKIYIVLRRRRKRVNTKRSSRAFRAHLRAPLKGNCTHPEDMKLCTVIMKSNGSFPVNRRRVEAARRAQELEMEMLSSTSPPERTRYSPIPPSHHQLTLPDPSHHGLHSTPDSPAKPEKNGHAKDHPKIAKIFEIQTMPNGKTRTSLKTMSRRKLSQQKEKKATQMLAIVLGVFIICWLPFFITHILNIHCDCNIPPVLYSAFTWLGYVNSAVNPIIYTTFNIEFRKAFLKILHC
row,Compound,inhibition
1,Cc1oc(-c2ccccc2F)nc1CS(=O)(=O)CC(=O)NCCCN(C)C1CCCCC1,45.2% (active)
2,CC(Oc1ccc(Br)cc1)C(=O)NC1CCCCCC1 (stereo not drawn),-1.39% (inactive)
3,COC(=O)C1CCN(C(=O)NC2CC(=O)N(c3ccc4c(c3)OCCO4)C2)CC1 (stereo not drawn),10.2% (inactive)
4,COc1ccc(N2CCN(C(C)=C3C(=O)c4ccccc4C3=O)CC2)cc1,14.9% (inactive)
5,C[C@H](NC(=O)c1ccccc1)C(=O)OCC(=O)c1c[nH]c2ccccc12,-14% (inactive)
6,CCCC(NCC(=O)Nc1ccccc1C(=O)NC1CC1)c1ccccc1 (stereo not drawn),-15.9% (inactive)
7,COCCn1c(C)cc(C(=O)COC(=O)CNC(=O)c2ccco2)c1C,-8.05% (inactive)
8,CCOC(=O)[C@H]1[C@H]2COc3ccc(Cl)cc3[C@@H]2N2C(=O)c3cc(C)ccc3NC(=O)[C@@]12C,-4.21% (inactive)
9,O=C(CN1CCN(c2ccc(F)cc2)CC1)Nc1ccccc1,-19.8% (inactive)
10,CCOc1ccc(S(=O)(=O)N2CCC(C(=O)OCc3ccc(OC)cc3)CC2)cc1,5.17% (inactive)
11,O=C(c1ccco1)N1CCN(Cc2cccc(C(F)(F)F)c2)CC1,77.1% (active)
12,O=C(CSc1nnc(CN2CCCC2)n1-c1ccc(F)cc1)c1ccc2c(c1)OCO2,8.14% (inactive)
13,OC(COc1ccc(Br)cc1)CN1CCCC1 (stereo not drawn),15.6% (inactive)
14,CCN(CC)S(=O)(=O)c1ccc2[nH]c(=O)cc(C(=O)N(C)C3CCS(=O)(=O)C3)c2c1 (stereo not drawn),-4.37% (inactive)
15,Cc1ccc(OCCNC(=O)CN2C(=O)NC3(CCCC3)C2=O)cc1,1.97% (inactive)
16,COC(=O)c1ccc(Cc2ccccc2)o1,-18.3% (inactive)
17,O=C(CSc1nnc(Nc2ccccc2F)s1)NC1CCCC1,12.9% (inactive)
18,O=C(CSc1cccc[n+]1[O-])c1ccc(Cl)cc1,11.7% (inactive)
19,CNS(=O)(=O)c1ccc(C(=O)NCC(=O)NCCc2ccc3c(c2)OCCO3)cc1,-17.4% (inactive)
20,N#Cc1cccc(NC(=O)C2CCCN(C(=O)c3ccc(Cl)cc3)C2)c1 (stereo not drawn),19.5% (inactive)

row,Compound,inhibition
1,O=C(NC(=O)c1ccccc1)NC(=O)c1ccccc1,27% (inactive)
2,COc1ccccc1NS(=O)(=O)c1ccc(C)c(C(=O)NCC(c2ccco2)N(C)C)c1 (stereo not drawn),7.48% (inactive)
3,Cc1cccc(OCC(O)CN2CCN(S(=O)(=O)c3ccc(C)cc3C)CC2)c1 (stereo not drawn),-1.31% (inactive)
4,COc1cccc(N2CC(NS(=O)(=O)c3ccc(Cl)cc3)CC2=O)c1 (stereo not drawn),12% (inactive)
5,COc1ccc(CNC(=O)C(=O)N2CCC3(CC2)OCCN3S(=O)(=O)c2ccc(C)cc2)cc1,-3.99% (inactive)
6,O=C(c1c(F)cccc1F)N1CCN(S(=O)(=O)c2ccc3c(c2)OCCO3)CC1,8.79% (inactive)
7,Cc1ccc(S(=O)(=O)N(C)C)cc1NC(=O)C(C)OC(=O)c1ccc2ccccc2n1 (stereo not drawn),5.2% (inactive)
8,Cc1cc(C)cc(NC(=O)C(c2ccccc2)N2CCN(CC(=O)N3CCCC3)CC2)c1 (stereo not drawn),3.24% (inactive)
9,Cc1ccc(NC(=S)N(CCCN2CCCC2)Cc2cccn2Cc2ccc(Cl)cc2)cc1,3.46% (inactive)
10,COc1ccc(F)c(-c2nc(CN3CCC(c4ccccc4)CC3)c(C)o2)c1,93.5% (active)
11,Cc1ccc(NC(=O)CCC(=O)N2CCC(c3ccccc3)=N2)cc1S(=O)(=O)N1CCCCC1,-6.66% (inactive)
12,COC(=O)/C(=C1\Oc2ccc(C(C)(C)C)cc2S1)C(F)(F)F,0.21% (inactive)
13,CCS(=O)(=O)N1CCC(C(=O)N2CCN(c3ccccc3)CC2)CC1,-2.98% (inactive)
14,O=S(=O)(O)Oc1c[nH]c2ccccc12,19.7% (inactive)
15,CNS(=O)(=O)c1cccc(C(=O)OCC(=O)N2c3ccccc3NC(=O)C2(C)C)c1,-3.21% (inactive)
16,O=C(c1ccc(Cl)cc1)c1cnc(Nc2ccccc2)s1,-15.9% (inactive)
17,C[C@H](OC(=O)n1ccnc1)[C@@H]1O[C@@]2(C)CCC[C@@H]1O2,-7.72% (inactive)
18,CN(C)CCOC1c2ccccc2-c2ccccc21,-3.38% (inactive)
19,Cc1ccc(/C=N/NC(=S)Nc2cccc(S(=O)(=O)N(C)C)c2)o1,-10.5% (inactive)
20,CCCc1nc2ccccc2c(C(=O)OCc2nnc(-c3cc(OC)c(OC)c(OC)c3)o2)c1CC,38% (active)

row,Compound,inhibition
1,O=C(O)Cc1sc(-c2ccc(C(=O)O)cc2)nc1-c1ccccc1,32.7% (active)
2,CCOc1ccc(C(=O)NCC(=O)N2CCN(c3ccc(C(F)(F)F)cn3)CC2)cc1,-6.45% (inactive)
3,Cc1ccccc1C(=O)NCC(c1ccco1)N1CCc2ccccc21 (stereo not drawn),-18.5% (inactive)
4,COc1ccccc1NS(=O)(=O)c1ccc(C(=O)N2CCN(c3ccccc3O)CC2)cc1,-20.7% (inactive)
5,CCc1noc(C)c1C(=O)Oc1ccc(N(C)S(=O)(=O)c2ccc(C)c(C)c2)cc1,-5.58% (inactive)
6,COc1ccccc1NC(=O)CSc1nnc(C)n1CC1CCCO1 (stereo not drawn),-14.5% (inactive)
7,COc1ccc(C(=O)NCc2ccc(Cl)cc2)cc1S(=O)(=O)N1CCCC1,-28.1% (inactive)
8,CC(O)c1nc2c(c(=O)n(C)c(=O)n2C)n1C (stereo not drawn),0.261% (inactive)
9,C/C(=N\N(C)C)c1ccc(OCCOc2ccc([N+](=O)[O-])cc2)cc1,33.5% (active)
10,Cc1c(CN2CCC(C)CC2)c(=O)n(-c2ccccc2)n1C,-7.69% (inactive)
11,O=C(CC1(O)C(=O)N(CN2CCOCC2)c2ccccc21)c1ccccc1 (stereo not drawn),30.3% (active)
12,Cc1cccc(Nc2nnc(SCC(=O)c3c(N)n(C4CC4)c(=O)[nH]c3=O)s2)c1C,-24.6% (inactive)
13,CC(C)OCCCNc1ncnc2c1[nH]c1ccc(F)cc12,-11.8% (inactive)
14,Cn1c(C(=O)NCCN2CCc3ccccc3C2)cc2c(=O)[nH]c3ccccc3c21,32.3% (active)
15,COCCNC(=O)C1CCN(C(=O)C2CC(=O)N(c3ccc(C)cc3)C2)CC1 (stereo not drawn),30% (active)
16,CC[C@H](C)C(=O)N[C@H]1CCCN1C(=O)/C=C/c1ccccc1,3.07% (inactive)
17,CCOC(=O)N1CCC(NC(=O)COc2cc(=O)n(C)c3ccccc23)CC1,7.2% (inactive)
18,Cn1c(=O)[nH]c(=O)c2c1nc(CN1CCN(c3ccccc3F)CC1)n2CCc1ccccc1,46.1% (active)
